Where a name gives a salt, the structure may show the parent alone.
Assays:
Conditions in all cases: compound concentration in added solution (µM; 5 µl added to 20 µl cells): 10; 18 h
A431 [1] = assay: LBPA endosome anti-LBPA integrated intensity (sum per cell), Z-score; higher = more LBPA staining
How it was run: (§1)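 Z-scores normalised in AcuityXpress are given for per-cell integrated LBPA or filipin intensity, measured whole-cell or within LBPA endosomes by MetaXpress segmentation. Cells (HeLa MZ or A431, 3,500 per well in 20 µl) were seeded onto 5 µl of 10 µM compound solution in duplicate 384-well imaging plates and fixed in 4% PFA after 18 h.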

HeLa MZ [2] = assay: as above
How it was run: as §1

A431 [3] = assay: whole-cell filipin (free cholesterol) integrated intensity, Z-score; higher = more cholesterol staining
How it was run: as §1

HeLa MZ [4] = assay: as above
How it was run: as §1

A431 [5] = assay: filipin (cholesterol) integrated intensity within LBPA endosomes, Z-score; higher = more cholesterol in LBPA endosomes
How it was run: as §1

HeLa MZ [6] = assay: as above
How it was run: as §1

| SMILES | LBPA endosome anti-LBPA integrated intensity (z-score) (A431 [1]) | LBPA endosome anti-LBPA integrated intensity (z-score) (HeLa MZ [2]) | whole-cell filipin (z-score) (A431 [3]) | whole-cell filipin (z-score) (HeLa MZ [4]) | filipin (z-score) (A431 [5]) | filipin (z-score) (HeLa MZ [6]) |
| --- | --- | --- | --- | --- | --- | --- |
| CCc1oc2ccccc2c1C(=O)c1cc(Br)c(O)c(Br)c1 [Benzbromarone] | -0.388 | -0.283 | -0.536 | -0.296 | -0.47 | -0.42 |
| CCCc1ncc(C[n+]2ccccc2C)c(N)n1 [Amprolium hydrochloride] | -0.558 | -1.09 | -0.581 | -0.0131 | -0.483 | -0.419 |
| Clc1ccc2nsnc2c1NC1=NCCN1 [Tizanidine HCl] | -0.331 | 0.552 | -0.333 | -0.51 | -0.548 | -0.219 |
| CC(=O)OCC(=O)[C@@]12OC(C)(C)O[C@@H]1C[C@H]1[C@@H]3C[C@H](F)C4=CC(=O)C=C[C@]4(C)[C@@]3(F)[C@@H](O)C[C@@]12C [Fluocinonide] | -0.115 | -0.842 | -0.144 | -0.284 | -0.311 | -0.49 |
| Cc1nnc(SCC2=C(C(=O)O)N3C(=O)[C@@H](NC(=O)Cn4cnnn4)[C@H]3SC2)s1 [Cefazolin sodium salt] | -0.481 | -0.611 | -0.424 | -0.218 | -0.384 | -0.417 |
| CNC(=C[N+](=O)[O-])NCCSCc1csc(CN(C)C)n1 [Nizatidine] | -0.247 | -0.223 | 0.149 | -0.639 | -0.347 | -0.405 |
| CC1(C)S[C@@H]2[C@H](NC(=O)[C@H](C(=O)O)c3ccsc3)C(=O)N2[C@H]1C(=O)O [Ticarcillin sodium] | -0.466 | -0.401 | -0.165 | -0.157 | -0.403 | -0.501 |
| C[C@](N)(Cc1ccc(O)c(O)c1)C(=O)O [Methyldopa (L,-)] | -0.446 | -0.811 | -0.449 | 0.0391 | -0.366 | -0.319 |
| N=C(N)NC(=O)Cc1c(Cl)cccc1Cl [Guanfacine hydrochloride] | -0.503 | 0.0887 | -0.556 | 0.368 | -0.462 | 0.00861 |
| CC(C(=O)O)c1ccc(-c2ccccc2)c(F)c1 (configuration not stated) [Flurbiprofen] | -0.227 | 0.0649 | 0.155 | -0.426 | -0.328 | -0.513 |
| CCn1cc(C(=O)O)c(=O)c2cc(F)c(N3CCNC(C)C3)c(F)c21 (configuration not stated) [Lomefloxacin hydrochloride] | -0.676 | -1.53 | -1.2 | -0.837 | -0.597 | -0.65 |
| C[C@H](CCC(=O)O)[C@H]1CC[C@H]2[C@@H]3[C@H](O)C[C@@H]4C[C@H](O)CC[C@]4(C)[C@H]3CC[C@]12C [Chenodiol] | -0.496 | -1.46 | -0.897 | -0.999 | -0.575 | -0.773 |
| CCOC(=O)/C=C(C)/C=C/C=C(C)/C=C/c1c(C)cc(OC)c(C)c1C [Etretinate] | -0.297 | 0.358 | 0.197 | -0.112 | -0.399 | -0.321 |
| C#C[C@]1(OC(C)=O)CC[C@H]2[C@@H]3CCC4=CC(=NO)CC[C@@H]4[C@H]3CC[C@@]21CC (mixture of isomers) [Norgestimate] | -0.26 | 1.65 | 0.197 | 0.173 | -0.31 | 0.087 |
| O=C1NCCN1c1ncc([N+](=O)[O-])s1 [Niridazole] | -0.413 | 0.107 | -0.918 | -0.144 | -0.517 | -0.432 |
| CC(=O)CC(c1ccc([N+](=O)[O-])cc1)c1c(O)c2ccccc2oc1=O (configuration not stated) [Acenocoumarol] | -0.507 | -0.33 | -0.704 | -0.387 | -0.49 | -0.482 |
| Cc1ccc(N(CC2=NCCN2)c2cccc(O)c2)cc1 [Phentolamine hydrochloride] | -0.384 | 0.635 | -0.578 | -0.161 | -0.477 | -0.0953 |
| CCOC(=O)C1=C(C)NC(C)=C(C(=O)OC)C1c1cccc(Cl)c1Cl (configuration not stated) [Felodipine] | -0.574 | -0.618 | -0.869 | -0.774 | -0.49 | -0.476 |
| CC(C)(C)NC[C@H](O)c1ccc(O)c(CO)c1 [Levalbuterol hydrochloride] | -0.401 | -1.22 | 0.171 | -0.774 | -0.471 | -0.476 |

| SMILES | LBPA endosome anti-LBPA integrated intensity (z-score) (A431 [1]) | LBPA endosome anti-LBPA integrated intensity (z-score) (HeLa MZ [2]) | whole-cell filipin (z-score) (A431 [3]) | whole-cell filipin (z-score) (HeLa MZ [4]) | filipin (z-score) (A431 [5]) | filipin (z-score) (HeLa MZ [6]) |
| --- | --- | --- | --- | --- | --- | --- |
| CCN(CC)CCOC(=O)C1(C2CCCCC2)CCCCC1 [Dicyclomine hydrochloride] | -0.0951 | 0.203 | 0.137 | -0.144 | 0.0207 | 0.0362 |
| NCc1ccc(S(N)(=O)=O)cc1 [Mafenide hydrochloride] | -0.472 | -0.546 | -0.682 | -0.536 | -0.471 | -0.44 |
| COc1cc(NS(=O)(=O)c2ccc(N)cc2)ncn1 [Sulfamonomethoxine] | -0.448 | 0.107 | -0.452 | 0.0403 | -0.378 | -0.344 |
| NC(=O)NC1NC(=O)NC1=O (configuration not stated) [Allantoin] | -0.71 | -1.01 | -1.02 | -0.573 | -0.456 | -0.604 |
| N[C@@H](C(=O)N[C@@H]1C(=O)N2C(C(=O)O)=C(Cl)CS[C@H]12)c1ccccc1 [Cefaclor hydrate] | -0.551 | -0.828 | -0.722 | -0.368 | -0.522 | -0.558 |
| CCCCC1C(=O)N(c2ccccc2)N(c2ccc(O)cc2)C1=O (configuration not stated) [Oxyphenbutazone] | -0.518 | -0.9 | 0.131 | 0.127 | -0.41 | -0.527 |
| COC(c1ccccc1)(c1ccccc1)[C@H](Oc1nc(C)cc(C)n1)C(=O)O [Ambrisentan] | -0.48 | -0.16 | -0.0813 | 1.12 | -0.393 | -0.359 |
| CN(C)CCC=C1c2ccccc2C=Cc2ccccc21 [Cyclobenzaprine hydrochloride] | 2.59 | 2.51 | 1.71 | 0.233 | 2.57 | 2.22 |
| C[N+]1(CCCCC[N+]2(C)CCCC2)CCCC1 [Pentolinium bitartrate] | -0.453 | -0.278 | -0.653 | -0.161 | -0.437 | -0.405 |
| CCCCC(CC)CN1CN(CC(CC)CCCC)CC(C)(N)C1 (configuration not stated) [Hexetidine] | 0.287 | -1.15 | 1.01 | -0.0808 | 0.351 | -0.116 |
| NC[C@H]1CC[C@H](C(=O)O)CC1 [Tranexamic acid] | -0.452 | -0.543 | -0.422 | -0.896 | -0.524 | -0.663 |
| COc1ccc2[nH]c([S+]([O-])Cc3ncc(C)c(OC)c3C)nc2c1 (configuration not stated) [Omeprazole] | -0.534 | -0.664 | -0.421 | -0.0929 | -0.508 | -0.373 |
| CCN(CC)CCNC(=O)c1cc(S(C)(=O)=O)ccc1OC [Tiapride hydrochloride] | -0.48 | 0.333 | -0.576 | -0.522 | -0.565 | -0.513 |
| O=C1C(O)=C(O)C(=O)C(O)=C1O [Tetrahydroxy-1,4-quinone monohydrate] | -0.376 | 0.48 | -0.203 | -0.164 | -0.404 | -0.442 |
| O=C1CC2(CCCC2)CC(=O)N1CCCCN1CCN(c2ncccn2)CC1 [Buspirone hydrochloride] | -0.302 | -0.586 | 0.536 | 0.427 | -0.00788 | 0.293 |
| NC12CC3CC(CC(C3)C1)C2 [Adamantamine fumarate] | -0.644 | -1.51 | -0.89 | -0.605 | -0.499 | -0.616 |
| CCN[C@H]1C[C@H](C)S(=O)(=O)c2sc(S(N)(=O)=O)cc21 [Dorzolamide hydrochloride] | -0.573 | -0.633 | 0.0896 | 0.22 | -0.481 | -0.217 |
| N[C@@H](Cc1ccc(O)c(O)c1)C(=O)O [Levodopa] | -0.339 | -0.518 | -0.462 | -0.115 | -0.332 | -0.358 |

From the supplement of paper PMC6607015
